In PubChem BioAssay (EPA / NIEHS) one finds outcome and AC50 data, which are given here for 7 compounds.

Assay [1] in a line: ATG_M_32_CIS: Attagene CIS-FACTORIAL HepG2 Assay for M32 Transcription Factor (Internal Marker) (AID 2282949).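 Note: background control marker of the multiplexed CIS panel rather than a real target.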 The conditions noted are these: HepG2 Attagene cis-factorial M32 reporter, mRNA; actives raise or lower the signal. Summed up: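 Following 24 h chemical exposure of HepG2 cells transiently expressing cis-promoter reporter constructs, reporter transcript levels were determined by RT-PCR with fluorescent labelling and capillary electrophoresis, then fitted bidirectionally against DMSO.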

Assay [2] in a line: ATG_M_06_CIS: Attagene CIS-FACTORIAL HepG2 Assay for M06 Transcription Factor (Internal Marker) (AID 2282950). As to conditions: HepG2 Attagene CIS-FACTORIAL M06 internal marker reporter; actives raise or lower the signal. Put shortly: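 Internal background marker within multiplexed cis-reporter HepG2 system. Cells transiently transfected, dosed 24 h; reporter mRNA measured by RT-PCR, HpaI digestion and capillary electrophoresis. Bidirectional fit relative to DMSO.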

Assay [3] addresses Hypoxia-inducible factor 1-alpha (Homo sapiens) (UniProt Q16665). Description: ATG_HIF1a_CIS: Attagene CIS-FACTORIAL HepG2 Assay for human Hypoxia Inducible Factor 1 (HIF1A) (AID 2282951). The conditions noted are these: HepG2 Attagene cis-factorial HIF1a reporter transcription; actives raise or lower the signal. Summed up: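 Measures endogenous transcription-factor activity through cis-regulated reporter mRNA in HepG2. Cells dosed 24 h; transcripts quantified by RT-PCR with 6-FAM-labelled products separated by capillary electrophoresis; DMSO serves as negative control.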

Assay [4] concerns the target Hepatocyte nuclear factor 6 (Homo sapiens) (UniProt Q9UBC0). Description: ATG_HNF6_CIS: Attagene CIS-FACTORIAL HepG2 Assay for human Hepatocyte Nuclear Factor 6 (HNF6) (AID 2282952). As to conditions: HepG2 Attagene cis-factorial HNF6 reporter transcription; actives raise or lower the signal. Put shortly:
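HepG2, transient MRTU transfection (cis promoters); 24 h chemical exposure; total RNA → oligo(dT) RT → PCR → 6-FAM labelling → HpaI cut → CE; bidirectional fit vs DMSO.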

Assay [5] deals with Heat shock factor protein 1 (Homo sapiens) (UniProt Q00613). In words: ATG_HSE_CIS: Attagene CIS-FACTORIAL HepG2 Assay for human Heat Shock Transcription Factor 1 (HSE) (AID 2282953). As to conditions: HepG2 HSE cis-reporter, Attagene RNA transcription; actives raise or lower the signal. Put shortly:
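HepG2 cells transfected with cis-promoter reporter units sensing endogenous transcription factor activity; reporter mRNA quantified 24 h post-dose by RT-PCR and capillary electrophoresis of 6-FAM-labelled products. Bidirectional fitting against DMSO.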

The nature of assay [6]: ATG_MRE_CIS: Attagene CIS-FACTORIAL HepG2 Assay for human Metal Responsive Element (MRE) (AID 2282954). As to conditions: HepG2 MRE cis-reporter transcription, Attagene multiplex; actives raise or lower the signal. Summed up:
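HepG2 cells transiently transfected with multiple cis-element reporter units measure endogenous MTF1-driven transcription. After 24 h compound exposure, reporter mRNA is quantified by RT-PCR with 6-FAM labelling, HpaI digestion and capillary electrophoresis; bidirectional fits versus DMSO.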

A short description of assay [7]: ATG_PBREM_CIS: Attagene CIS-FACTORIAL HepG2 Assay for human Phenobarbital-responsive Enhancer Module (PBREM) (AID 2282955). The conditions noted are these: HepG2 PBREM cis-reporter, Attagene multiplexed transcription; actives raise or lower the signal. Summed up: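 Fluorescence of labelled reporter cDNA fragments, resolved by capillary electrophoresis, gives mRNA induction in transfected HepG2 cells treated for 24 h; DMSO serves as negative control and baseline.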

For assay [8], the target named is Paired box protein Pax-6 (Homo sapiens) (UniProt P26367). In words: ATG_Pax6_CIS: Attagene CIS-FACTORIAL HepG2 Assay for human Paired Box 6 (PAX6) (AID 2282956). The conditions noted are these: HepG2 CIS-FACTORIAL PAX6 reporter transcription, RNA readout; actives raise or lower the signal. Summed up:
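After twenty-four hours of chemical exposure, transfected HepG2 cells are harvested for RNA. Cis-promoter reporter transcripts are amplified, fluorescently labelled and sized by capillary electrophoresis, with gain and loss of signal scored against DMSO.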

A short description of assay [9]: ATG_PXRE_CIS: Attagene CIS-FACTORIAL HepG2 Assay for human Pregnane X Receptor Element (PXRE) (AID 2282957). As to conditions: HepG2 Attagene CIS-FACTORIAL PXRE reporter, mRNA; actives raise or lower the signal. Summed up: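 Transfect HepG2 with MRTUs (cis promoter elements); dose chemical, incubate 24 h; isolate RNA, RT with oligo(dT), PCR, 6-FAM label, HpaI cut, CE. Gain/loss fit vs DMSO.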

The nature of assay [10]: ATG_PPRE_CIS: Attagene CIS-FACTORIAL HepG2 Assay for human Peroxisome Proliferator-activated Response Element (PPRE) (AID 2282958). As to conditions: HepG2 PPRE cis-element reporter, Attagene transcription factor profiling; actives raise or lower the signal. Summed up: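 Cells are first transfected transiently with the multiplexed reporter library, then dosed for 24 h. Total RNA is reverse-transcribed, amplified, fluorescently end-labeled and HpaI-cut before capillary electrophoresis; activity is fitted bidirectionally against DMSO controls.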

Assay [11] in a line: ATG_RORE_CIS: Attagene CIS-FACTORIAL HepG2 Assay for human RAR-related Orphan Receptor Element (RORE) (AID 2282959). As to conditions: HepG2 Attagene cis-factorial RORE reporter, mRNA; actives raise or lower the signal. Summed up:
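Cells were HepG2 carrying transfected cis-regulated reporter constructs, dosed for 24 hours. Total RNA was reverse-transcribed and reporter cDNA amplified, fluorescently labeled and sized by capillary electrophoresis. Activity was fitted bidirectionally relative to DMSO.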

Assay [12] is described as follows: ATG_Sox_CIS: Attagene CIS-FACTORIAL HepG2 Assay for human SRY-box transcription factor (SOX) (AID 2282960). As to conditions: HepG2 Attagene cis-factorial SOX reporter, mRNA; actives raise or lower the signal. Summed up:
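Transient MRTU transfection of HepG2; 24 h compound incubation; TriZol RNA, oligo(dT) RT, PCR, 6-FAM primer extension, HpaI cut, CE. Bidirectional fit, DMSO = baseline.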

For assay [13], the target named is Transcription factor Sp1 (Homo sapiens) (UniProt P08047). Description: ATG_Sp1_CIS: Attagene CIS-FACTORIAL HepG2 Assay for human Specificity Protein 1 (Sp1) (AID 2282961). As to conditions: HepG2 Sp1 cis-reporter transcription, actives raise or lower the signal. Summed up:
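Endogenous Sp1 activity was gauged in human liver HepG2 cells bearing transfected reporter units under a cis-regulating promoter. After 24 h dosing, reporter mRNA was quantified by RT-PCR with capillary electrophoresis, and activity fitted bidirectionally versus DMSO.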

The nature of assay [14]: ATG_SREBP_CIS: Attagene CIS-FACTORIAL HepG2 Assay for human Sterol Regulatory Element Binding (SREBP) (AID 2282962). As to conditions: HepG2 Attagene cis-factorial SREBP reporter, mRNA; actives raise or lower the signal. Put shortly: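 Twenty-four hours after chemical dosing of transfected HepG2 cultures, reporter RNA was converted to cDNA, amplified, end-labelled with 6-FAM and resolved by capillary electrophoresis. Responses were fitted relative to DMSO.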

Assay [15] concerns the target Signal transducer and activator of transcription 3 (Homo sapiens) (UniProt P40763). In words: ATG_STAT3_CIS: Attagene CIS-FACTORIAL HepG2 Assay for human Signal Transducer and Activator of Transcription 3 (STAT3) (AID 2282963). The conditions noted are these: HepG2, Attagene cis-factorial STAT3 reporter transcription; actives raise or lower the signal. Put shortly: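 HepG2 cells transiently transfected with cis-element-driven multiple reporter transcription units; after 24 h chemical exposure, reporter mRNA measured by RT-PCR, 6-FAM primer-extension labelling, HpaI digestion and capillary electrophoresis. Bidirectional fitting versus DMSO baseline.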

The nature of assay [16]: ATG_TA_CIS: Attagene CIS-FACTORIAL HepG2 Assay for human TA Basal Promoter (AID 2282964). As to conditions: HepG2 Attagene CIS-factorial TA basal promoter reporter; actives raise or lower the signal. Put shortly: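 HepG2 cells transiently transfected with multiple reporter units under cis promoter elements, reporting endogenous transcription factor activity; this endpoint tracks the TA basal promoter as background control. Reporter mRNA after 24 h dosing measured by RT-PCR/capillary electrophoresis; bidirectional fits versus DMSO.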

Assay [17] can be described thus: ATG_TCF_b_cat_CIS: Attagene CIS-FACTORIAL HepG2 Assay for human T-Cell-Factor with beta-catenin (TCF/b-cat) (AID 2282965). The conditions noted are these: HepG2 TCF/beta-catenin cis-reporter transcription, actives raise or lower the signal. Put shortly:
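Using capillary electrophoresis as the read-out, labelled reporter cDNA fragments from transiently transfected HepG2 were sized and quantified. Exposure lasted 24 hours; activity in either direction was referenced to DMSO.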

Assay [18] in a line: ATG_TAL_CIS: Attagene CIS-FACTORIAL HepG2 Assay for human TAL Basal Promoter (AID 2282966).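 Note: background control endpoint measuring basal TAL promoter reporter mRNA not a specific factor.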 As to conditions: HepG2 Attagene cis-factorial TAL promoter reporter; actives raise or lower the signal. Put shortly: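 Fluorescence of labelled reporter cDNA fragments, resolved by capillary electrophoresis, gave the readout. Human HepG2 liver cells carried transiently transfected cis-element reporter units and were treated for 24 hours; activity was fitted bidirectionally against DMSO.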

The nature of assay [19]: ATG_TGFb_CIS: Attagene CIS-FACTORIAL HepG2 Assay for human Transforming Growth Factor (TGF) (AID 2282967). As to conditions: HepG2 Attagene CIS TGFb reporter, mRNA transcription; actives raise or lower the signal. Summed up: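 HepG2 cells transiently transfected with cis-promoter-driven multiple reporter units measure endogenous TF activity; reporter mRNA quantified at 24 h by RT-PCR, FAM labeling, HpaI digestion and capillary electrophoresis. Bidirectional fit vs DMSO.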

Assay [20] can be described thus: ATG_VDRE_CIS: Attagene CIS-FACTORIAL HepG2 Assay for human Vitamin D Receptor Element (VDRE) (AID 2282968). The conditions noted are these: HepG2 VDRE cis-reporter transcription, actives raise or lower the signal. Summed up: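 HepG2 cells transiently transfected with cis-element reporter units, dosed 24 h; reporter mRNA measured by RT-PCR, 6-FAM labeling, HpaI digestion and capillary electrophoresis. Activity fitted bidirectionally against DMSO baseline.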

The source made the active and inactive calls. Rule for the calls: active = hit-call score of the fitted dose curve at least 0.9, where 1 is the maximum; inactive = score below 0.9.

Chain of Paired box protein Pax-6 (Homo sapiens) (P26367 whole entry, looked up): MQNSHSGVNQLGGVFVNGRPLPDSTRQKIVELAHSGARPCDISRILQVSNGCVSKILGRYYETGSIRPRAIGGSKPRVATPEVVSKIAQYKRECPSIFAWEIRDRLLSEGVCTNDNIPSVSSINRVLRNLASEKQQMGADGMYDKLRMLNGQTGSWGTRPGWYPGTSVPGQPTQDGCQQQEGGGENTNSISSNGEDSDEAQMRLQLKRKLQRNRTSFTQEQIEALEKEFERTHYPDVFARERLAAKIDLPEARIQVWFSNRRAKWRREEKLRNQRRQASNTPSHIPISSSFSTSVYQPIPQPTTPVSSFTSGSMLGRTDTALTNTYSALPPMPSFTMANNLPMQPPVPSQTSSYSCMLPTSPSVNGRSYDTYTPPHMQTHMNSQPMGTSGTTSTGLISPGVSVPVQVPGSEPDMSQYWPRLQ
Chain of Hepatocyte nuclear factor 6 (Homo sapiens) (Q9UBC0 whole entry, looked up): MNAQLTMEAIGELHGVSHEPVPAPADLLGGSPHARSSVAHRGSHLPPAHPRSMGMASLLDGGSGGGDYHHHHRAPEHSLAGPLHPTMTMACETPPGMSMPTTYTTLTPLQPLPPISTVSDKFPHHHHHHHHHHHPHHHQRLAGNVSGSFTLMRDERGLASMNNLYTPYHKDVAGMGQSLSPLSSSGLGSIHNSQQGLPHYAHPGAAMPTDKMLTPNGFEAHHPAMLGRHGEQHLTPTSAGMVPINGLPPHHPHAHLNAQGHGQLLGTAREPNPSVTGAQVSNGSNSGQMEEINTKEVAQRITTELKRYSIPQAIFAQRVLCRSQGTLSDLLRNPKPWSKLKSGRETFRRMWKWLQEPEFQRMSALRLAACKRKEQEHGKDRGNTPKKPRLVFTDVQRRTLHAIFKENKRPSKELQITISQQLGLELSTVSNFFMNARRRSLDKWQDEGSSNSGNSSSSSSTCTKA
Chain of Heat shock factor protein 1 (Homo sapiens) (Q00613 whole entry, looked up): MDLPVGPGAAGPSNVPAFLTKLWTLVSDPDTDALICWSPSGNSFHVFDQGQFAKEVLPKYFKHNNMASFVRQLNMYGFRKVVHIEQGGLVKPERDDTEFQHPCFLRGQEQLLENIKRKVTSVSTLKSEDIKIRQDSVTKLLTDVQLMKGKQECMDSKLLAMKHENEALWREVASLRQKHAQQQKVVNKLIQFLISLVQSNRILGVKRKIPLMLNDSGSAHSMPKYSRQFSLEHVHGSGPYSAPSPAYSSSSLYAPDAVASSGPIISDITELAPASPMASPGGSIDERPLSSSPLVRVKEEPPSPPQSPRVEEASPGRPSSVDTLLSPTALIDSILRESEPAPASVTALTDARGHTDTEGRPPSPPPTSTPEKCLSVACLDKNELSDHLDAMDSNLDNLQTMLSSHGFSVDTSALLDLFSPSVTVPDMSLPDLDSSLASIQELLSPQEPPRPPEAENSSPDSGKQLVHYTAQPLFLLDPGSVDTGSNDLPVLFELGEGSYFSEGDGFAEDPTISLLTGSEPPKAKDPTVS
Chain of Signal transducer and activator of transcription 3 (Homo sapiens) (P40763 whole entry, looked up): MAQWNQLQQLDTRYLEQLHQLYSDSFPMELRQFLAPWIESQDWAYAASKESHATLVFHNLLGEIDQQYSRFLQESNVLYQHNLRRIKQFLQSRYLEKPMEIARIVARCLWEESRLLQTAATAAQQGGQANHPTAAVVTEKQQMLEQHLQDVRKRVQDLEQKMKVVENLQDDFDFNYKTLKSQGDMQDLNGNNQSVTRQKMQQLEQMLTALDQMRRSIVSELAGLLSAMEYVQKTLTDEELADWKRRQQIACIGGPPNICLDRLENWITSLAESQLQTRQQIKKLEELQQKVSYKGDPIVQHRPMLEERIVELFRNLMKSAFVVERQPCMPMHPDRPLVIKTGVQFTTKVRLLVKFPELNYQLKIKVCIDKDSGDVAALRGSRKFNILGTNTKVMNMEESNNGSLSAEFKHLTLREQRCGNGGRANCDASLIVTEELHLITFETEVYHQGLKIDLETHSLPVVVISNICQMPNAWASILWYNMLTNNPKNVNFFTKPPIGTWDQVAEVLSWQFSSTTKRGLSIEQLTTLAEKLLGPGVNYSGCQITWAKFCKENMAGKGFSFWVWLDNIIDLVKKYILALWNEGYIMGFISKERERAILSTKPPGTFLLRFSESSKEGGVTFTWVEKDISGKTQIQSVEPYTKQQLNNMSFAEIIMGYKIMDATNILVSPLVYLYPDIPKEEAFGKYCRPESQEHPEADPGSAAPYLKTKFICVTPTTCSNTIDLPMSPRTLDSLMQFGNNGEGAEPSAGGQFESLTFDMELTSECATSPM
Chain of Transcription factor Sp1 (Homo sapiens) (P08047 whole entry, looked up): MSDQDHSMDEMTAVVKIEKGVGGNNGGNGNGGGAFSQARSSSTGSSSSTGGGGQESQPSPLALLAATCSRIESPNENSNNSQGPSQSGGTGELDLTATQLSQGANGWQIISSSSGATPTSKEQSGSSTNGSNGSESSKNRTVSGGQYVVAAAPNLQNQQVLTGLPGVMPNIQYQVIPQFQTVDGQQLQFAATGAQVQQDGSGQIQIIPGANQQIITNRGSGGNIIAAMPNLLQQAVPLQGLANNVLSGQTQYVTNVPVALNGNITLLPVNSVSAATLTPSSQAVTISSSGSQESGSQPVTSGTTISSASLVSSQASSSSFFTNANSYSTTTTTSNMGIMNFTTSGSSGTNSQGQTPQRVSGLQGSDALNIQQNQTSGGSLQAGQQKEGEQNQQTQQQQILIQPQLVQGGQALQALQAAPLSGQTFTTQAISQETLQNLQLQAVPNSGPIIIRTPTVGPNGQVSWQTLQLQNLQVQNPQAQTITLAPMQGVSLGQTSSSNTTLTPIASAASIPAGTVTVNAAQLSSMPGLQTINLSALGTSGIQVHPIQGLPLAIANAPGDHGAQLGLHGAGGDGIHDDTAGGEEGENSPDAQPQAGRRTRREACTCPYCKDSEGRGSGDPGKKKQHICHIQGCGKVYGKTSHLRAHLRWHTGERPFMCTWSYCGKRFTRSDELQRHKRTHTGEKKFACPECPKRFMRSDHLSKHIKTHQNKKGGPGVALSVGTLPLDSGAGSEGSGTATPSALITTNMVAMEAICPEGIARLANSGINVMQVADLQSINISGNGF
Chain of Hypoxia-inducible factor 1-alpha (Homo sapiens) (Q16665 whole entry, looked up): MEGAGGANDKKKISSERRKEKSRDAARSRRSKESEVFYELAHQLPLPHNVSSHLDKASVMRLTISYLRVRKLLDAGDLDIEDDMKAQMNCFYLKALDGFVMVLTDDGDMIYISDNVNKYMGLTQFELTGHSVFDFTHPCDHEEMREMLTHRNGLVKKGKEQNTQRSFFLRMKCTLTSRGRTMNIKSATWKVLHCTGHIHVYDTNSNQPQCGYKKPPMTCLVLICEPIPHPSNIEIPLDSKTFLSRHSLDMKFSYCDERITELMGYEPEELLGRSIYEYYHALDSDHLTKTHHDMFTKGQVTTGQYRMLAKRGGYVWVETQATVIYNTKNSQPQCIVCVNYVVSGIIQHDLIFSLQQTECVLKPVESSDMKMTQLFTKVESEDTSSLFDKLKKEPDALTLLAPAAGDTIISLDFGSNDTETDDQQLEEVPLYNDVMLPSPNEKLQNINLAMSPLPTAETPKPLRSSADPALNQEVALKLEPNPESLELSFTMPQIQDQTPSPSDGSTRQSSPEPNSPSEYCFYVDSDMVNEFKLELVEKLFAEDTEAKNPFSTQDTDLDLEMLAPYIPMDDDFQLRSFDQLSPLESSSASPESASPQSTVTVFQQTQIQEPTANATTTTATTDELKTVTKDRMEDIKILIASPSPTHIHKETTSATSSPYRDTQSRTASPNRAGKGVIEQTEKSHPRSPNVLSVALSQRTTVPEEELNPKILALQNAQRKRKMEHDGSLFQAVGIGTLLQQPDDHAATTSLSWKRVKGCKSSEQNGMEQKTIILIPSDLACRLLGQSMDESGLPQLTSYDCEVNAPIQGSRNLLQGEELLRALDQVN

With `C=COC(=O)C(C)(C)CCCCCC`, the compound was classed as inactive in [1], in assay [2], in [4], in assay [5], in assay [6] and in assay [7]. For the same compound, the result in assay [8], in assay [10], in assay [11], in assay [12], in [13] and in assay [14] was inactive. Moreover, the compound was classed as inactive in assay [15], in assay [16], in assay [17], in [18], in assay [19] and in assay [20]. Moreover, the values for the concentration at half-maximal activity (AC50) in assay [3] and in [9] were 130 µM (active) and 27.9 µM (active), respectively.
Turning to `Oc1cc2ccccc2cc1O`, the compound was classed as inactive in assay [1], in [2], in assay [3], in assay [4], in [5] and in assay [6]. Moreover, the outcome in assay [7], in assay [8], in assay [9], in [11], in assay [12] and in [13] was inactive. The call in assay [14], in assay [15], in [16], in assay [17], in assay [18] and in [19] was inactive. The result in assay [20] was inactive. In addition, the AC50 (in general, the concentration giving half of the maximal activity seen) in assay [10] was 100 µM (active).
For `Cc1cc(Cc2cc(C)cc(C(C)(C)C)c2O)c(O)c(C(C)(C)C)c1`, the AC50 in assay [1] was 100 µM (active); in assay [3] it was 41.4 µM (active); in assay [4] it was 176 µM (active); in [7], 151 µM (active); in [9], 0.0497 µM (active); in assay [12] it was 153 µM (active). In addition, the AC50 in [13] was 93.6 µM (active); in [15], 160 µM (active); in [17], 180 µM (active); in assay [19], 56.6 µM (active). The result in [2], in assay [5], in assay [6], in [8], in assay [10] and in assay [11] was inactive. For the same compound, the compound was called inactive in assay [14], in assay [16], in assay [18] and in assay [20].
In the case of `CN(Cc1cnc2nc(N)nc(N)c2n1)c1ccc(C(=O)N[C@@H](CCC(=O)O)C(=O)O)cc1`, the result in assay [1], in assay [2], in assay [4], in assay [5], in [6] and in [7] was inactive. Moreover, the outcome in assay [8], in assay [11], in [12], in [13], in [14] and in [15] was inactive. The call in assay [16], in [17], in [18] and in assay [19] was inactive. The AC50 in assay [9] is 58.9 µM (active).
In the case of `CCCCC(CC)C(=O)O` (stereo not given), the outcome in assay [1], in assay [2], in assay [3], in assay [4], in assay [5] and in assay [6] was inactive. Moreover, the call in assay [9], in assay [10], in [11], in assay [12], in assay [13] and in assay [14] was inactive. The call in [15], in assay [16], in [17], in [18] and in assay [19] was inactive.
With `CC1CCC(CO)CC1` (stereo not given), the call in [1], in [2], in assay [3], in assay [4], in assay [5] and in assay [6] was inactive. For the same compound, the outcome in [7], in assay [9], in assay [11], in assay [12], in assay [13] and in assay [14] was inactive. For the same compound, the outcome in assay [15], in [16], in assay [17], in assay [18], in assay [19] and in assay [20] was inactive.
As for `CCc1ccccc1O`, the compound was classed as inactive in assay [1], in assay [2], in assay [3], in assay [4], in [5] and in assay [6]. In addition, the outcome in assay [7], in [10], in assay [11], in [12], in [13] and in assay [14] was inactive. Also, the compound was classed as inactive in assay [15], in assay [16], in [17], in assay [18] and in assay [19]. Also, in assay [20], the AC50 is 27.9 µM (active).
